Measurements: article PMC5540273 (PLoS ONE, 2017)

Tests used:
LZK = tested on: T1, LZK
T1 construct: gene MAP3K13
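Note: kd values determined as follow-up on hits from a single-replicate KINOMEscan panel screen.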

SMILES: O=C(Nc1n[nH]c2cc(-c3cccc(F)c3F)ccc12)C1CC1 [SB-733894]
- Kd (LZK): > 10 µM

SMILES: COc1cccc(-c2cc(-c3c[nH]nc3-c3ccccn3)ccn2)c1 [GW680338]
- Kd (MAK): > 10 µM

SMILES: Cc1cc(-c2ccc3c(c2)CC[C@@H](N[C@@H](C)c2ccccc2)C3)cnc1N.Cl [GW412617]
- Kd (MAP4K2): 0.043 µM
